Data: PubChem BioAssay (NCI)
The panel holds about 83,000 compounds, 20% with a hit somewhere; the sample as a whole holds those more often.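 Single-dose data. Exposure time 48 hours. Values below 10 considered active.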 Calls of active or inactive are those of the source.

Test system: HL-60(TB) leukemia
Assay: NCI-60 one-dose screen, 48 h (100 = growth as untreated, 0 = no growth, -100 = all killed)
Conditions: 10 µM unless noted

Structure (SMILES) | growth
C#CCN(C)CCCOc1ccc(NC(=O)CCCCCCC(=O)NO)cc1Cl | 12.1% (inactive)
Fc1ccc(-c2cn3c(-c4c[nH]c5ccc(Br)cc45)csc3n2)cc1 | 104% (inactive)
O=C(/C=C/c1cccc(F)c1)c1cccc(OCCCCOc2cccc(C(=O)/C=C/c3cccc(F)c3)c2)c1 | 101% (inactive)
O=C1Nc2cc(OC(F)(F)F)ccc2Oc2ccc(-c3ccnc(N4CCNCC4)c3)cc21 | -41.4% (active)
CN1CCN(Cc2ccc(NC(=O)c3cncc(C#Cc4cnc5ccc(NCCO)nn45)c3)cc2C(F)(F)F)CC1 | -12.1% (active)
CC[C@H](CO)Nc1ccc2ncc(C#Cc3cncc(C(=O)Nc4ccc(CN5CCN(C)CC5)c(C(F)(F)F)c4)c3)n2n1 | -46.3% (active)
COc1ccc(/C=N/Nc2nc(N/N=C/c3ccc(OC)cc3O)nc(N3CCOCC3)n2)c(O)c1 | 30.9% (inactive)
CN1CCN(Cc2ccc(NC(=O)c3cncc(C#Cc4cnc5ccc(OCC6COC6)nn45)c3)cc2C(F)(F)F)CC1 | -42.8% (active)
COc1ccccc1-n1cc(C#N)c(N)c1C(=O)c1ccc(C)cc1 | 56.7% (inactive)
N#Cc1nc(-c2ccccc2)oc1N1CCC(C2(C(F)(F)F)N=N2)CC1 | 95.4% (inactive)
O=C1c2c(c3c4cc(Br)ccc4[nH]c3c3ccc4ccccc4c23)C(=O)N1CCO | 96.7% (inactive)
Clc1cccc(/C=N/Nc2nc(N/N=C/c3cccc(Cl)c3Cl)nc(N3CCCCC3)n2)c1Cl | 106% (inactive)
O=C(/C=C/c1cccc(C(F)(F)F)c1)Nc1cccc(C(F)(F)F)c1 | 38.3% (inactive)
Cc1cc(F)cc(NS(=O)(=O)c2ccc(-c3cnc(C4CC4)o3)cc2)c1 | 1.67% (active)
Cc1ccc(-c2cc3nc(C(Cl)Cl)nc(-c4cccs4)n3n2)cc1 | 23.9% (inactive)
COc1ccc(C(=NNS(=O)(=O)c2ccc(C)cc2)c2ccccc2)cc1OC | 96.9% (inactive)
COc1ccc(OC)c(-c2nc(SCC(=O)c3ccc(Br)cc3)nc(Nc3ccc(S(N)(=O)=O)cc3)c2C#N)c1 | 25.9% (inactive)
O=C1NC(=O)/C(=C/c2ccc(OCc3cc4ccccc4nc3Cl)cc2)S1 | 100% (inactive)

Structure (SMILES) | growth
C1=CC(c2nn3c(-c4ccccc4)nnc3s2)=Cc2ccccc2O1 | 37% (inactive)
Cc1cccc2c3c(sc12)C(c1ccc(Cl)cc1)c1c(nc(CC(=O)Nc2ccccc2)[nH]c1=O)O3 (stereo not given) | 71.3% (inactive)
Nc1nc(N)c2c(n1)NC(c1ccc(C(F)(F)F)cc1)CC(c1ccc(Nc3nc(NCCO)nc(Nc4ccc(Cl)cc4)n3)cc1)=N2 (stereo not given) | -28.3% (active)
Cc1ccccc1NC1CC(=O)N(c2ccc(Cl)cc2Cl)C1=O (stereo not given) | 102% (inactive)
CNC(=O)c1cc(Oc2ccc3nc(NC(=O)c4cccc(C(F)(F)F)c4)sc3c2)ccn1 | 143% (inactive)
NS(=O)(=O)c1cccc(Nc2nc(SCC(=O)c3ccc([N+](=O)[O-])cc3)nc3ccccc23)c1 | 0.866% (active)
O=C1C[C@@H](c2ccccc2)Oc2c(Cc3ccccc3O)c(O)c(Cc3cc(Cc4cc(Cc5ccccc5O)ccc4O)ccc3O)c(O)c21 | 95.1% (inactive)
O=C1c2c(c3c4cccnc4[nH]c3c3ccc4ccccc4c23)C(=O)N1CCN1CCCCC1 | 35.4% (inactive)
Cc1ccc2c(c1)Oc1nc(N)c(C#N)c(N)c1C2Sc1ccc(F)cc1 (stereo not given) | -51.7% (active)
O=C(Nc1cccc(Cl)c1)Nc1nc2ccc([N+](=O)[O-])cc2s1 | -40% (active)
CC(=O)Oc1ccccc1C(=O)Nc1ccc(C(=O)/C=C/c2ccncc2)cc1 | 7.33% (active)
CCN1CCN(Cc2cn(-c3ccc(S(N)(=O)=O)cc3)nn2)CC1 | 110% (inactive)
CN(C)c1ccc(-c2c(NC(C)(C)C)nc3c(OCCc4ccccc4)cccn23)cc1 | -32.7% (active)
CC1(C)CC[C@]2(C(=O)O)CC[C@]3(C)C(=CC[C@@H]4[C@@]5(C)CC[C@H](NOCCCN)C(C)(C)[C@@H]5CC[C@]43C)[C@@H]2C1 | 20.2% (inactive)
COc1cc(-c2nn(C(C)(C)C)cc2-c2ccnc(NCCCNS(=O)(=O)c3cccc(F)c3)n2)ccc1Cl | 81.9% (inactive)
O=C(CN1CCN(c2cc(=O)[nH]c3ccc(F)cc23)CC1)Nc1ccc(Cl)cc1 | 87.6% (inactive)
COc1ccc(N)cc1C(=O)Nc1cccc(-c2cc(=O)c3c(OC)c(OC)c(OC)cc3o2)c1 | 58.1% (inactive)
